Assay results taken from PubChem BioAssay (NCI).
Compounds without any hit were thinned out: in the full panel of roughly 83,000, 20% have a hit.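 Cells were grown in 96-well plates and exposed to the test compound at a single concentration for 48 hours; results are reported as percent growth, with values below 10 considered active.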

Columns and labels:
Experiment in all cases: NCI-60 one-dose screen, 48 h (100 = growth as untreated, 0 = no growth, -100 = all killed)
[1] = system: SK-MEL-2 melanoma; conditions: 10 µM
[2] = system: EKVX NSCLC; conditions: 10 µM
[3] = system: SN12C renal; conditions: 10 µM
[4] = system: UO-31 renal; conditions: 10 µM
[5] = system: TK-10 renal; conditions: 10 µM unless noted
[6] = system: ACHN renal; conditions: 10 µM
[7] = system: CAKI-1 renal; conditions: 10 µM
[8] = system: A498 renal; conditions: 10 µM
[9] = system: MOLT-4 leukemia; conditions: 10 µM
[10] = system: SR leukemia; conditions: 10 µM
[11] = system: OVCAR-8 ovarian; conditions: 10 µM
[12] = system: OVCAR-5 ovarian; conditions: 10 µM
[13] = system: SK-OV-3 ovarian; conditions: 10 µM
[14] = system: IGROV1 ovarian; conditions: 10 µM
[15] = system: OVCAR-3 ovarian; conditions: 10 µM
[16] = system: NCI/ADR-RES ovarian; conditions: 10 µM
[17] = system: CCRF-CEM leukemia; conditions: 10 µM
[18] = system: RPMI-8226 leukemia; conditions: 10 µM
[19] = system: OVCAR-4 ovarian; conditions: 10 µM
[20] = system: HS 578T breast; conditions: 10 µM

Measured: growth

CC1=NN(c2ccccc2)C(=O)/C1=C\N1CC(=O)NC1=S
inactive: [1] 108% | [2] 105% | [3] 101% | [4] 92% | [5] 122% | [6] 98.8% | [7] 98% | [8] 92.9% | [9] 102% | [10] 89.1% | [11] 102% | [12] 119% | [13] 101% | [14] 106% | [15] 111% | [16] 103%

CC1CCCC(CC(N)=O)CC1 (centres undefined)
inactive: [1] 109% | [2] 107% | [3] 107% | [4] 91% | [5] 94.2% | [6] 103% | [7] 93.4% | [17] 90.4% | [9] 101% | [10] 94.7% | [18] 88.8% | [11] 89% | [12] 104% | [19] 108% | [13] 107% | [14] 114% | [15] 102% | [20] 107% | [16] 105%

CC(=O)Nc1ccc(NC(C)=O)c2c1C(=O)c1ccccc1C2=O
inactive: [1] 103% | [2] 73.5% | [3] 86.9% | [4] 59.5% | [5] 92.6% | [6] 78.8% | [7] 68.6% | [8] 91.1% | [9] 105% | [10] 78.9% | [11] 92.8% | [12] 88.4% | [13] 88.5% | [14] 67% | [15] 104% | [20] 102% | [16] 95.4%

c1ccc(Sc2ccccc2)cc1
inactive: [1] 97.5% | [2] 101% | [3] 105% | [4] 87% | [5] 101% | [6] 108% | [8] 97.6% | [17] 97.7% | [9] 87.4% | [10] 82.9% | [18] 99.7% | [11] 102% | [12] 104% | [19] 111% | [13] 104% | [14] 117% | [15] 106% | [20] 115% | [16] 112%

O=C(O)C(Cc1ccccc1)C(=O)O
inactive: [1] 111% | [2] 106% | [3] 103% | [4] 91.6% | [5] 105% | [6] 111% | [8] 89.1% | [17] 97.9% | [9] 116% | [10] 101% | [18] 109% | [11] 109% | [12] 111% | [19] 96.3% | [13] 103% | [14] 113% | [15] 110% | [20] 104% | [16] 106%

CCOC(=O)/C(C#N)=C/c1cccc(C)c1
inactive: [1] 106% | [2] 98.9% | [3] 103% | [4] 88.9% | [5] 98% | [6] 98.9% | [7] 69.5% | [8] 101% | [12] 96.1% | [19] 104% | [13] 101% | [15] 106% | [20] 107% | [16] 97.3%

O=C1C[C@H](c2ccccc2)[C@H](c2ccccc2)C1
inactive: [1] 93% | [2] 106% | [3] 98.7% | [4] 81.9% | [5] 94.2% | [6] 102% | [7] 89.7% | [17] 95.1% | [9] 94.9% | [10] 99.2% | [18] 83.2% | [11] 109% | [12] 95.8% | [19] 105% | [13] 102% | [14] 112% | [15] 118% | [20] 112% | [16] 106%

CC1(C)/C(=C\CO)C2CCC1C2 (centres undefined)
inactive: [1] 105% | [2] 113% | [3] 99.4% | [4] 78.5% | [5] 89.7% | [6] 112% | [7] 102% | [17] 92.3% | [9] 107% | [10] 97.8% | [18] 91.6% | [11] 114% | [12] 105% | [19] 111% | [13] 99.8% | [14] 112% | [15] 119% | [20] 101% | [16] 105%

O=C(/C=C\c1ccc(O)cc1)c1ccccc1
inactive: [1] 114% | [2] 91.3% | [3] 89% | [4] 67.8% | [5] 95.2% | [6] 97.2% | [7] 85.1% | [8] 114% | [9] 96.1% | [10] 76.6% | [11] 98.6% | [12] 88.4% | [13] 108% | [14] 87.3% | [15] 96% | [20] 110% | [16] 101%
